Laboratory results as given in the supplement of paper PMC13380429.
Values without a mark were called inactive.

System: Vero E6 infected with SARS-CoV-2
Experiment: inhibition of SARS-CoV-2 cytopathic effect; higher = more antiviral protection, active = above 15
Details: 48 h

Structure (SMILES) | inhibition of SARS-CoV-2 cytopathic effect (1 nM) [%] | inhibition of SARS-CoV-2 cytopathic effect (8.33 nM) [%] | inhibition of SARS-CoV-2 cytopathic effect (100 nM) [%] | inhibition of SARS-CoV-2 cytopathic effect (833.33 nM) [%] | inhibition of SARS-CoV-2 cytopathic effect (10000 nM)
Nc1nc(N)nc(-c2cc(Cl)ccc2Cl)n1 [irsogladine] | 2.68 | 1.38 | 0.04 | 1.79 | -0.24%
COc1ccc2c(c1OC)C(=O)O[C@@H]2[C@H]1c2cc3c(cc2CCN1C)OCO3 [hydrastine-(1R,9S)] | 2.12 | 0.73 | 1.14 | 1.33 | -0.76%
Cc1cccc(-c2[nH]c(CNc3ccccc3F)nc2-c2ccc3ncnn3c2)n1 | 0.31 | 3.47 | 1.38 | 1.08 | 2.46%
CC(=O)c1cc([N+](=O)[O-])c(Sc2ccc(F)cc2F)s1 | -0.55 | 1.74 | 0.23 | -0.14 | 19.6% (active)
CC(C)=CCC[C@](C)(O)[C@@H]1CC=C(C)CC1 [levomenol] | 0.81 | 4.97 | 5.57 | 3.97 | 0.76%
Cc1cn(-c2cc(NC(=O)c3ccc(C)c(Nc4nccc(-c5cccnc5)n4)c3)cc(C(F)(F)F)c2)cn1 [nilotinib] | 3.96 | 3.56 | 3.11 | 5.24 | 6.03%
CC(C)[C@H](O)C(=O)N[C@@H](C)C(=O)N[C@@H]1C(=O)N(C)CCc2ccccc21 [semagacestat] | -0.47 | 3.54 | -1.88 | -1.76 | -3.08%
CC1(C)C(/C=C/C=C/C=C/C=C2\N(CCCCS(=O)(=O)O)c3ccc4ccccc4c3C2(C)C)=[N+](CCCCS(=O)(=O)[O-])c2ccc3ccccc3c21 [indocyanine-green] | -0.13 | 1.53 | 0.85 | 1.22 | 0.23%
CC1(C)O[C@@H]2C[C@H]3[C@@H]4CCC5=CC(=O)C=C[C@]5(C)[C@H]4[C@@H](O)C[C@]3(C)[C@]2(C(=O)CO)O1 [desonide] | 1.41 | 2.82 | 5.19 | 5.19 | 1.37%
CN(C)CCOc1cc(-c2cn[nH]c2)ccc1NC(=O)C1COc2ccccc2O1 (stereo not given) | -1.4 | 1.35 | 0.53 | -5.69 | -6.4%
C=C(C)[C@@H]1CC[C@]2(C(=O)O)CC[C@]3(C)[C@H](CC[C@@H]4[C@@]5(C)CC[C@H](O)C(C)(C)[C@@H]5CC[C@]43C)[C@@H]12 [betulinic-acid] | -1.47 | -3.53 | -2.01 | 0.38 | 0.04%
COc1ccccc1OCC(O)CN1CCN(CC(=O)Nc2c(C)cccc2C)CC1 (stereo not given) [ranolazine] | 0.1 | -0.38 | -2.33 | 0.17 | -0.73%
O=[N+]([O-])c1cn2c(n1)OC[C@@H](OCc1ccc(OC(F)(F)F)cc1)C2 [pretomanid] | 0.26 | 0.54 | -0.43 | -0.88 | 0.65%
CCN(CC)S(=O)(=O)c1ccc(C(=O)O)cc1 [etebenecid] | -3.2 | 1.54 | 0.48 | 1.89 | 2.73%
N[C@@H](CS)C(=O)O [L-cysteine] | 1.7 | -1.19 | -0.65 | -1.16 | -5.76%
CC(=O)N[C@@H](CC(C)C)C(=O)O [acetyl-l-leucine] | 1.37 | -0.18 | -0.14 | -1.79 | -0.49%
CCC[C@@H](NC(=O)N1C(=O)C(CC)(CC)[C@@H]1Oc1ccc(C(=O)N2CCN(C)CC2)cc1)c1ccc2c(c1)OCO2 | 1.03 | 1.44 | -0.09 | 1.96 | -6.67%
CN(C(=O)c1c(O)c2ccccc2n(C)c1=O)c1ccccc1 [roquinimex] | -4.01 | 0.29 | 2.85 | -0.21 | 0%
